# POLB inh – DNA polymerase beta (human) inhibition | P06746 | Pol beta primer extension/strand displacement, fluorescence kinetic | Potency, µM (series often up to 114 µM), for the others: at the top dose activity change, negative = inhibition, usual class: inhibitors | actives 1.3% (n = 340,000); note: % is set by controls: 0 for no effect and ±100 for the full control effect
#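 Homogeneous kinetic assay of primer extension and strand displacement by 10 nM Pol beta, preincubated 15 min at room temperature with compound before 50 nM substrate (final) was added. Read at 0 and 10 min; four-parameter Hill fit.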
# POLI inh – inhibitors of human DNA polymerase iota; AID 588590; actives 1% (n = 390,000); Pol iota fluorescent replication assay, 10 min; Q9UNA4; Potency, µM (doses to about 115 µM), for inactives: top-dose activity, negative = inhibition, most hits filed as inhibitors
#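 Pol iota at 10 nM preincubated 15 min with compounds at room temperature; reaction started with fluorescent substrate, 50 nM final. Fluorescence read kinetically at 0 and 10 min; buffer-only wells as negative control.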
# POLH inh – blocks human DNA polymerase eta activity | Q9Y253 | recombinant Pol eta, fluorescent DNA replication assay | Potency, µM (top dose mostly 114 µM), for the others: at the top dose activity change, negative = inhibition, most hits filed as inhibitors | actives 1.2% (n = 390,000); note: % is set by controls: 0 for no effect and ±100 for the full control effect
# Target sequence (Q9Y253 whole entry, looked up): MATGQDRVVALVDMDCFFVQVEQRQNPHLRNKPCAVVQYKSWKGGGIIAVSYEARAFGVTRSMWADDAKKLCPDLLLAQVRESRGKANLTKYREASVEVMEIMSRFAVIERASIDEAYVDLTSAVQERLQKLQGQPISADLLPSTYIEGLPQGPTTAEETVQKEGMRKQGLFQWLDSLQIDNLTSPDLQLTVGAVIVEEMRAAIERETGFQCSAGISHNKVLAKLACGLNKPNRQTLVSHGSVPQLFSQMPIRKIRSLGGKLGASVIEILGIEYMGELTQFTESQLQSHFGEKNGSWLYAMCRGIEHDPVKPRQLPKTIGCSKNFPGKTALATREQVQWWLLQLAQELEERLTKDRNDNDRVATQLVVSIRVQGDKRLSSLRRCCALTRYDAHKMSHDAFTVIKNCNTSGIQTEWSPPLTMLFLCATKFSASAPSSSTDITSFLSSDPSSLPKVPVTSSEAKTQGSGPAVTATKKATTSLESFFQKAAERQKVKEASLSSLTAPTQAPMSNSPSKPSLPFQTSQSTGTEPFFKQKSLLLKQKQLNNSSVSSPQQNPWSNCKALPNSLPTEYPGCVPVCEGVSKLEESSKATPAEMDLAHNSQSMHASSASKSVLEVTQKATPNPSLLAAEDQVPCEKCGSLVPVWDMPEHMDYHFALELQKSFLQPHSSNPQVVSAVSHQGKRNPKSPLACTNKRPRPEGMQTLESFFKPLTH
#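 Pol eta (10 nM) was preincubated with compounds for 15 min at room temperature, after which fluorescent replication substrate (50 nM final) was added to start the reaction. Fluorescence was read kinetically at 0 and 10 min.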
# Pol kappa inh – blocks human DNA polymerase kappa activity; Q9UBT6; purified Pol kappa, fluorescent DNA synthesis assay, 10 min; Potency, µM (doses to about 107 µM), without a hit: at the highest dose activity, negative = inhibition, usual class: inhibitors; actives 0.53% (n = 400,000); AID 588579; note: % is set by controls: 0 for no effect and ±100 for the full control effect
#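 50 nM final substrate added after 15 min RT preincubation of 10 nM Pol kappa with compound; fluorescence read at 0 and 10 min.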
# TDP1 inh – blocks human tyrosyl-DNA phosphodiesterase 1 | actives 0.28% (n = 350,000) | recombinant TDP1, AlphaScreen DNA substrate cleavage | Q9NUW8 | Potency, µM (titrated, usually from 130 µM), for inactives: at the top dose activity change, negative = inhibition, actives largely listed as inhibitors; note: % is set by controls: 0 for no effect and ±100 for the full control effect; nearly all actives have a fitted effect of over 40% in size
#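 AlphaScreen read-out: signal falls as enzyme removes the 3' tyrosine-FITC from a 5'-biotinylated DNA oligo (15 nM, 5 min, RT). Enzyme was E. coli-made recombinant Tdp1 at 1 nM, exposed to compound for 15 min beforehand; beads 10 ug/ml, 10 min.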
# * = called active by the depositor; ? = inconclusive; · = not tested or not shown; [ ] = dose if it differs, or a comment. Shown are actives, neighbours in structure and some others; about 2.4% of the full set was active somewhere. Calls come from the whole dose curve; as a rule, active = well fitted curve in the direction sought with a large enough effect; inconclusive = small, poorly fitted or top-dose-only effect, or another doubt; inactive = no such curve, though single readings can be large; an effect the other way counts as inactive or inconclusive. Potency is the fitted concentration of half-maximal effect.
SMILES,POLB inh,POLI inh,POLH inh,Pol kappa inh,TDP1 inh
COc1cccc(N2CC(C(=O)Nc3nnc(SCC(=O)Nc4ccc(NC(C)=O)cc4)s3)CC2=O)c1 (centres undefined),4%,?,-4%,-10%,4%
Cc1cc(Nc2sc(C(=O)c3ccc(F)cc3)c(N)c2C(=O)Nc2ccc(F)cc2)ccc1Cl,-1%,1%,-22%,3%[60.1 µM],11%
COc1ccccc1C(=O)NNC(=O)c1ccc2ccccc2c1,12%,36%,-17%,89µM*,·
COc1ccc2[nH]c(=O)c(C(=O)O)cc2c1,?,103%,-22%,1%,5%
Cc1cccn2c(=O)c3cc(C(=O)NCc4ccco4)c(=N)n(CCc4ccccc4)c3nc12,?,?,?,-26%,2%
O=C1C(c2cccc(Br)c2)N(CCc2ccccc2)C(=O)CN1C1CCCCC1 (centres undefined),5%,9%,-14%,-7%[60.1 µM],5%
COCCCn1c(=O)/c(=C\c2ccccc2OC(F)F)s/c1=C(/C#N)C(=O)NC(C)C,-7%,1%,-6%,-3%,5%
Cc1[nH]n(-c2ccccc2)c(=O)c1C(c1ccc(C(=O)O)cc1)c1c(C)[nH]n(-c2ccccc2)c1=O,11%,1.4µM*,-4%,-16%,0%
CN(CC(=O)Nc1ccccc1Cl)C(=O)c1cccc(-n2cccc2)c1,·,-8%,-7%,-13%,·
O=C(CSc1nc2nc(-c3cccs3)cc(C(F)(F)F)c2c(=O)[nH]1)Nc1ccc(F)c(F)c1,28µM*,?,32µM*,?,-4%
CCOC(=O)c1ccccc1NS(=O)(=O)c1ccccc1F,19%,79µM*,-14%,-20%,-7%
CCCCNC(=S)N1CCN(C(c2ccccc2)c2ccccc2)CC1,0%,100%,-25%,-10%,9%
CCC(C)N1C(=O)/C(=C/c2c(NCCCOC(C)C)nc3c(C)cccn3c2=O)SC1=S (centres undefined),28µM*,13%,22µM*,-7%,-2%
Cc1cc(C)c2nc(N3CCCN(C(=O)c4ccco4)CC3)c(C#N)cc2c1,40µM*,-11%,?,-20%,-13%
Cc1ccsc1C=Nc1ccc(O)cc1,?,13µM*,14µM*,89µM*,4%
CCc1cccc(NC(=O)c2ccc(Cn3c(=O)[nH]c4ccsc4c3=O)cc2)c1,45µM*,-7%,?,1%,4%
COc1cc(/C=C/c2cc[n+](C)cc2)ccc1OCC(=O)Nc1ccc(Cl)c(Cl)c1,56µM*,64%,89µM*,-12%,·
CCCCCn1c(=N)n(CC(O)COc2cccc(C)c2)c2ccccc21 (centres undefined),0%,22%,-1%,-3%,-1%
O=C(NCc1ccccc1Cl)C(=O)NCC(c1ccc2c(c1)OCO2)N1CCOCC1 (centres undefined),-29%,11%,-8%,-5%[60.1 µM],5%
O=C(O)CCN1C(=O)/C(=C\c2ccc(OCc3ccccc3)c(OCc3ccccc3)c2)SC1=S,-26%,-8%,?,-1%,-3%
O=C(O)c1ccc(CSCc2ccccc2)o1,·,·,-1%,·,·
O=C(O)c1cc(S(=O)(=O)O)ccc1O,3%,1%,-11%,-14%,3%
Cc1ccc(NC(=O)/C(C#N)=C(\N)C(Cl)(Cl)Cl)nc1,0%,263%,45µM*,-2%,5%
CCN1CC2([N+](=O)[O-])C=CC(=O)C([N+](=O)[O-])(C1)C2CC(=O)c1ccccc1 (centres undefined),0%,?,25µM*,-14%,1%
CC(=O)Oc1cc(-c2coc3cc(OC(C)=O)c(OC(C)=O)c(OC(C)=O)c3c2=O)cc(OC(C)=O)c1OC(C)=O,·,·,·,0.35µM*,·
COc1ccc(CCN2C(=O)C3C4CC(C5C(C(N)=O)=NOC45)C3C2=O)cc1OC (centres undefined),?,?,?,-5%,13µM*
O=C1C=C(O)CC(c2cccs2)C1 (centres undefined),28µM*,?,-28%,-39%,-2%
Cc1ccc(S(=O)(=O)Nc2nc3n(n2)C(c2ccc(Cl)cc2)C=C(c2ccccc2)N3)cc1 (centres undefined),-1%,-7%,89µM*,4%,11%
Nc1ccccc1Sc1ccc(C(=O)c2ccccc2C(=O)O)cc1[N+](=O)[O-],-7%,-14%,?,-5%,0%
CS(=O)(=O)/C=C/c1nc(Nc2cc(F)cc(F)c2)c2ncn(CC(F)F)c2n1,·,·,·,·,1%

# High-throughput results as filed in PubChem BioAssay.
